hcDAF12 agonist: activates DAF-12 receptor from parasite H. contortus. 370,000 tested, 1.4% active. HEK293 hcDAF-12 lit1-tk-luc reporter, luminescence; 0% DMSO, 100% Δ7-dafachronic acid. activation, % at 6.8 µM. AID 652067;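 active = activation above the mean of all tested compounds plus 3 SD, cut at about 5.5% in these data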;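 also: 100% = response to 3 µM Δ7-dafachronic acid high control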
hgDAF12 agonist: agonists of H. glycines DAF-12 nuclear receptor. HEK293 GAL4-hgDAF12 UAS-luciferase reporter, agonist luminescence; normalized to butyrate control. activation, % at 6.8 µM. 370,000 tested, 1.8% active;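 active = activation above a cutoff set at the mean of all screened compounds plus 3 SD, cut at about 10% in these data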;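 also: 0% = DMSO wells and 100% = sodium butyrate wells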
ssDAF12 agonist: S. stercoralis DAF-12 activation, primary screen | 370,000 tested, 1% active | AID 652126 | activation, % at 6.8 µM | HEK293 ssDAF-12/GRIP1 lit1-tk-luc reporter, luminescence; % of 3 µM dafachronic acid response;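 active = activation above the mean over all tested compounds plus 3 SD, cut at about 0.9% in these data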;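 also: 0% = DMSO-only wells and 100% = 3 µM delta7-dafachronic acid wells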
DAX1 inh-1: DAX1 (NR0B1) inhibition, primary screen; HEK293T StAR-luciferase reporter, SF-1/DAX-1 repression relief; inhibition, % at 6.8 µM; 370,000 tested, 1.1% active; AID 652010;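 active = inhibition above the mean over all tested compounds plus 3 SD, cut at about 3.6% in these data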;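 also: 0% = DAX-1 cells with DMSO and 100% = cells lacking DAX-1 with DMSO; higher inhibition means more luminescence from relief of DAX-1 repression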
DAX1 inh-2: inhibitors of human orphan nuclear receptor DAX1 (NR0B1); P51843; HEK293 Gal4-DAX1 luciferase reporter, luminescence; inhibition, % at 6.75 µM; 340,000 tested, 0.99% active; AID 504766;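 active = inhibition above the mean over all tested compounds plus 3 SD, cut at about 4.2% in these data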;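 also: 0% = DAX1-transfected cells with DMSO and 100% = empty-vector control cells with DMSO; inhibition shows as a rise in luminescence from relieved DAX1 repression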
Target sequence (P51843 207-470 limits assumed): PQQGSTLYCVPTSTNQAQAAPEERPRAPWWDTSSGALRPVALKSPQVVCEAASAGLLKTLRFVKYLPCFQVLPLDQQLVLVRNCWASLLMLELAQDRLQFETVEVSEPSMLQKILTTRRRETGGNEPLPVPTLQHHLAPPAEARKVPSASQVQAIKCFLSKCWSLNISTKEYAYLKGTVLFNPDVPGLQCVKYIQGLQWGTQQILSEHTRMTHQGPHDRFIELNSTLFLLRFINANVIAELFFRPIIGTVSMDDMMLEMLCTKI
DAX1 conf: confirmation of human DAX1 (NR0B1) inhibitors; shares compounds with DAX1 inh-1; AID 652134; inhibition, % at 6.8 µM; HEK293T StAR-promoter luciferase reporter, SF-1/DAX-1 repression; 2,400 tested, 87% active;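 active = inhibition above the average of every tested compound plus 3 SD, cut at about 3.8% in these data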;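 also: 0% = DAX-1 cells with DMSO and 100% = no DAX-1 control cells with DMSO; active compounds raise luminescence by relieving repression of the StAR reporter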
SF1 AF2mut Luc: counter-screen for DAX1 inhibitors: nonselective inhibitors with SF-1 AF2 mutant | shares compounds with DAX1 inh-1 | HEK293 StAR-luciferase, luminescence | inhibition, % at 6.8 µM | 2,400 tested, 78% active;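 active = inhibition above the mean of all tested compounds plus 3 SD, cut at about 3% in these data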;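 also: 0% = DAX-1 transfected cells with DMSO and 100% = cells without DAX-1 with DMSO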
LXR ag: activates human LXR-beta, counter-screen for hcDAF-12 agonists; activation, % at 6.8 µM; AID 743027; 3,400 tested, under 10 active; HEK293 Gal4-LXR tk-luc reporter, luminescence, 24 h; normalized: DMSO 0%, positive control 100%; shares compounds with hcDAF12 agonist;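 active = mean percent activation of the reporter above a cutoff set as the average over tested compounds plus their standard deviation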
Target sequence (P55055 whole entry, looked up, the tested form may be a part): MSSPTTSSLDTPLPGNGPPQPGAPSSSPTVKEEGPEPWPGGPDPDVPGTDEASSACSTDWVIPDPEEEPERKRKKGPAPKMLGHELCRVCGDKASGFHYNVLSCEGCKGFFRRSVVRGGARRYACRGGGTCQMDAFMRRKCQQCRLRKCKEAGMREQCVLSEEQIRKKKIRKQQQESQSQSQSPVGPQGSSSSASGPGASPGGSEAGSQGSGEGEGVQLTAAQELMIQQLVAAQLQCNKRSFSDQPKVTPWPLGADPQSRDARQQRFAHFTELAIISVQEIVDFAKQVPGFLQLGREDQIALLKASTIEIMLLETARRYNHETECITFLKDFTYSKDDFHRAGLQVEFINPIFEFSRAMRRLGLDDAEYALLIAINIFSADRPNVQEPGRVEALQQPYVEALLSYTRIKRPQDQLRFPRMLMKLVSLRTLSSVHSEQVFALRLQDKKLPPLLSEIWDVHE
hcDAF12 conf: confirmation of H. contortus DAF-12 agonists; AID 743032; shares compounds with hcDAF12 agonist; 3,400 tested, 61% active; activation, % at 6.8 µM; HEK293 hcDAF-12 lit1-tk-luc reporter, luminescence; % of Δ7-dafachronic acid response;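 active = mean activation across triplicate tests above the threshold derived from the earlier primary screen, cut at about 5.5% in these data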;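 also: 0% = DMSO only wells and 100% = 3 µM Δ7-dafachronic acid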
hgDAF12 ag: confirmation of H. glycines DAF-12 agonists. shares compounds with hgDAF12 agonist. HEK293 GAL4-hgDAF12 luciferase reporter, agonist mode; percent of butyrate response. activation, % at 6.8 µM. 3,300 tested, 80% active;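 active = mean activation over triplicate wells above the hit cutoff derived from the earlier primary screen, cut at about 11% in these data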;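 also: 0% = DMSO low control and 100% = 2 mM sodium butyrate high control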
LXR ag 2: LXR-beta agonism as DAF-12 counter-screen. shares compounds with hgDAF12 agonist. HEK293 Gal4-LXR luciferase reporter, 24 h. activation, % at 6.8 µM. 3,300 tested, under 10 active;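 active = mean activation of the triplicate above a set limit carried over from the primary screen, none filed active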
* = called active by the depositor; / = no result shown. Hits are enriched below; roughly 4.1% of the tested compounds scored in any of these assays.

SMILES	hcDAF12 agonist	hgDAF12 agonist	ssDAF12 agonist	DAX1 inh-1	DAX1 inh-2	DAX1 conf	SF1 AF2mut Luc	hgDAF12 ag	LXR ag 2	others
O=C(Nc1ncccc1O)c1ccc(OCC2CCCO2)cc1 (centres undefined)	5.0	27.7*	0.0	17.8*	2.3	13.7*	5.7*	26.9*	0.6
O=C(OCc1nc2ccccc2s1)c1cccs1	10.1*	17.3*	1.8*	5.6*	4.9*	14.8*	6.3*	10.9*	0.4	LXR ag=1.3;hcDAF12 conf=13.1*
Cc1ccc(S(=O)(=O)n2c(C)nc3ccccc32)cc1	-1.6	-1.4	-1.4	-0.2	1.1	/	/	/	/
c1ccc2c(C3=NNC(=NC4CC4)SC3)c[nH]c2c1	14.2*	20.4*	2.1*	7.0*	0.1	18.8*	7.1*	12.7*	0.9	LXR ag=1.8;hcDAF12 conf=7.6*
CCOC(=O)[C@]12CCC=C1N(Cc1ccccc1)C(=O)[C@H](CC(=O)N1CCSCC1)C2	2.2	-1.0	-0.6	-0.2	/	/	/	/	/
CCCCOCCCNC(=O)C[C@H]1C[C@@]2(C(=O)OC)C(=C[C@H](COCc3ccccc3)O[C@@H]2C)N(Cc2ccco2)C1=O	0.6	4.6	-1.3	-1.9	/	/	/	/	/
Cc1cc(C(=O)OCC(=O)NCc2ccccc2)c(C)o1	-0.9	1.7	-0.3	1.8	-0.6	/	/	/	/
CCOC(=O)c1c(C)[nH]c(C(=O)OCC(=O)c2ccccc2)c1C	7.4*	14.1*	0.3	12.6*	2.1	9.8*	4.9*	17.4*	0.9	LXR ag=1.1;hcDAF12 conf=5.3
Clc1ccc(CSc2nc3ccncc3[nH]2)cc1	5.9*	18.6*	0.7	8.4*	-2.8	12.0*	5.9*	19.4*	0.9
Nc1c(-c2ccccc2)cnc2c(-c3ccccc3)cnn12	11.2*	19.7*	1.3*	4.9*	4.8*	14.0*	3.6*	11.0*	1.1	LXR ag=2.0;hcDAF12 conf=9.3*
CC(C)(C)c1ccc(-c2nnc(N)s2)cc1	2.5	16.8*	0.6	5.0*	3.0	10.7*	7.0*	12.0*	0.7
N=C1N(c2ccccc2)C(=S)C(=Nc2ccccc2)N1c1ccccc1	9.8*	17.1*	-0.3	8.6*	2.6	-5.0	-2.8	6.9	0.4	LXR ag=0.0;hcDAF12 conf=0.8
Clc1ccc(OCc2nc3ccccc3[nH]2)cc1	1.5	23.0*	0.0	4.7*	1.8	9.8*	9.3*	10.3	0.7
CC1CCc2c(sc(NC(=O)C3=COCCO3)c2C(N)=O)C1 (centres undefined)	8.7*	15.1*	1.4*	5.7*	4.1	12.1*	6.5*	19.4*	0.8	LXR ag=1.0;hcDAF12 conf=5.1
Cc1cc(CNC(=O)c2cc(COc3ccc(F)c(F)c3)on2)nn1C	5.7*	15.0*	0.0	6.4*	2.3	7.4*	3.8*	14.2*	0.5
COc1ccc(/C=N/NC(=O)c2ccc3c(c2)OCCO3)cc1[N+](=O)[O-]	1.6	3.3	-1.8	0.3	-0.2	/	/	/	/
C=CCN1[C@H](CC(C)C)COc2cccc(F)c2S1(=O)=O	-0.3	0.3	-0.9	-1.2	/	/	/	/	/
COc1ccc(-c2cc3ncc(-c4ccccc4)c(N)n3n2)cc1	1.3	24.6*	-0.7	6.5*	0.9	14.8*	7.0*	15.7*	0.7
O=[N+]([O-])c1cccnc1N1CCCCC1	-0.9	-0.1	-0.9	-0.3	0.3	/	/	/	/
Cc1ccc(C)c(C2=CSC3=NS(=O)(=O)CCN23)c1	-0.6	0.6	-1.5	0.8	1.2	/	/	/	/
CCOC(=O)[C@@]12CCCC=C1N(CCc1ccc(Cl)cc1)C(=O)[C@H]2CC(=O)NCc1ccc(OC)c(OC)c1	-3.9	-3.7	-1.2	-1.8	/	/	/	/	/
CC(C)C[C@H]1COc2cccc(F)c2S(=O)(=O)N1Cc1cn(Cc2ccco2)nn1	1.5	4.5	-0.9	0.4	/	/	/	/	/
Cc1c(C(=O)OC2CCC(C)CC2)[nH]c2c1C(=O)CCC2 (centres undefined)	4.1	15.1*	0.2	7.3*	5.8*	15.4*	5.9*	21.4*	1.1
Cc1ccc2nc(-c3cccc(N)c3)oc2c1	6.4*	14.7*	-0.3	5.4*	0.1	14.6*	6.8*	16.3*	0.7
Cc1ccccc1Cn1cc(COC(=O)NCCc2ccccc2)nn1	-1.5	1.3	-1.9	0.5	/	/	/	/	/
SMILES	hcDAF12 agonist	hgDAF12 agonist	ssDAF12 agonist	DAX1 inh-1	DAX1 inh-2	DAX1 conf	SF1 AF2mut Luc	hgDAF12 ag	LXR ag 2	others
COc1ccc(Nc2nc(C)c(C(C)=O)s2)cc1	4.4	16.9*	-1.0	4.9*	/	5.1*	4.6*	7.6	0.3
CCC[C@H]1[C@@H](NC(=O)C2CCC2)CC[C@@]23CCCN2C(=O)CCC[C@@H]13	-1.0	-2.0	-1.0	/	/	/	/	/	/
O=C(Nc1cccc(C(F)(F)F)c1)c1cc[n+]([O-])cc1	-1.1	-1.9	-0.8	-0.3	-0.6	/	/	/	/
c1ccc2c(c1)CC/C2=N/Nc1nc2ccccc2[nH]1	4.8	13.8*	0.2	7.3*	1.5	11.1*	10.9*	9.5	0.7
O=C1NC[C@H](Cc2ccccc2)N(CC2CCN(CC3CCCC3)CC2)C1=O	-2.4	-0.4	-1.2	-0.5	-0.5	/	/	/	/
CCN(CC)S(=O)(=O)c1ccc(-c2cn3cc(Cl)ccc3n2)cc1	-1.5	4.7	-0.3	-0.9	-0.9	/	/	/	/
Cc1ccc(/C=C/c2nc3ccccc3c(=O)[nH]2)cc1	8.7*	16.3*	1.5*	5.8*	-0.2	13.5*	4.2*	17.9*	1.2	LXR ag=1.9;hcDAF12 conf=9.4*
COc1ccccc1C(=O)O/N=C(\N)c1ccc(Cl)cc1	9.2*	18.1*	1.4*	5.0*	2.4	1.4	2.7	13.8*	0.6	LXR ag=0.8;hcDAF12 conf=6.3*
O=C(Nc1ncc([N+](=O)[O-])s1)c1ccccc1Br	3.0	5.6	-0.2	-0.1	1.1	/	/	/	/
CC1CCC(NC(=O)c2cccn2C)CC1 (centres undefined)	3.6	15.0*	0.0	10.0*	3.1	13.8*	7.4*	13.7*	0.8
Cc1cc(-c2n[nH]c(=S)n2N=Cc2ccc(O)cc2)n[nH]1	0.5	-1.1	-0.7	-0.7	/	/	/	/	/
COc1cccc(NC(=O)c2ccc3c(c2)CCCC3)c1	7.9*	17.4*	1.2*	17.9*	0.5	13.4*	8.2*	17.9*	1.1	LXR ag=1.5;hcDAF12 conf=5.4

Screening data as filed in PubChem.
